# Results from PubChem BioAssay (NCATS).
# Values joined by “and” are separate entries in the source; they are usually repeats but may differ in a detail not shown here. Equal entries are not always repeated. Records with an inconclusive call do not appear. A call without a number means that no potency is given here. A structure can be active in one record and inactive in another. Active and inactive are the calls of the source. Unless noted, calls follow the shape of the dose curve; as a rule, active = well fitted curve in the direction sought with a large enough effect; inconclusive = small, poorly fitted or top-dose-only effect, or another doubt; inactive = no such curve, though single readings can be large; an effect the other way counts as inactive or inconclusive.
# Columns and labels:
# [1] = molecular target: DNA polymerase III PolC-type (Bacillus subtilis (strain 168)) (UniProt P13267); assay: qHTS Validation Assay for the Inhibitors of DNA Replication in Gram-Positive Bacteria (AID 485295); also: potency is read from the fitted curve at half-maximal effect
# Procedure, shortened: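 PicoGreen fluorescence (ex 480–485/em 535–540 nm) reports dsDNA synthesized on ssM13Gori template with dNTPs/NTPs. Enzyme: holoenzyme rebuilt from purified PolC, beta subunit, SSB and primase. Compound preincubated before substrate addition; RT throughout.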
# [2] = qHTS Validation Assay to Find Inhibitors of Chronic Active B-Cell Receptor Signaling (AID 485345; active = well fitted curve in the direction sought with a large enough effect in the main read-out, with a control signal flat, not every such curve was filed as active)
# Procedure, shortened: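 TMD8 ABC-DLBCL cells stably carrying doxycycline-inducible IkappaBalpha–green luciferase fusion plus unfused red luciferase; compounds 46 uM to 3 nM, 4 h at 37C with doxycycline. Corrected green/red luminescence ratio normalized to 10 uM MG-132 and basal cell wells; curves fitted.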
# [3] = molecular target: Beta-2 adrenergic receptor (Homo sapiens) (UniProt P07550); assay: qHTS validation assay of beta-arrestin-biased ligands of beta2-adrenergic receptor (AID 485366)
# Procedure, shortened: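 Tango cells expressing recombinant beta2-AR and beta-arrestin with tTA-driven luciferase, in DMEM with 1% FBS. Compounds were titrated up to 46 microM for 18 hr at 37 degrees C. Luminescence was read 15 min after substrate; curves were fitted and class-assigned.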
# [4] = Quantitative high throughput screen for delayed death inhibitors of the malarial parasite plastid, 96 hour incubation (AID 488745); also: nearly all actives have a fitted effect of over 70% in size; also: potency is read from the fitted curve at half-maximal effect
# Procedure, shortened: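 Luciferase-expressing P. falciparum in erythrocytes (2% hematocrit, 0.1% parasitemia) incubated with compound for 96 h at 37 C, 5% CO2, in RPMI 1640 with 0.5% Albumax. Growth inhibition read as decreased luminescence.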
# [5] = Quantitative high throughput screen for delayed death inhibitors of the malarial parasite plastid, 48 hour incubation (AID 488752); also: nearly all actives have a fitted effect of over 65% in size; also: potency is read from the fitted curve at half-maximal effect
# Procedure, shortened: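 Erythrocytes infected with firefly luciferase-expressing P. falciparum (2% hematocrit, 0.1% parasitemia) cultured with compound for 48 h at 37 C, 5% CO2, in RPMI 1640/0.5% Albumax. Growth inhibition read as loss of luminescence.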
# [6] = molecular target: Thioredoxin reductase 1, cytoplasmic (Rattus norvegicus) (UniProt O89049); assay: qHTS Assay for Substrates of Mammalian Selenoprotein Thioredoxin Reductase 1 (TrxR1) (AID 488772);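 also: NADPH fluorescence in the first read after selenite addition and not the 8 min delta; series mostly up to about 57 µM; a drop in NADPH fluorescence below the no-compound background marks a TrxR1 substrate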
# Procedure, shortened: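 Quantitative HTS in Tris-HCl buffer at pH 7.5 with EDTA and Tween-20, using rat TrxR1, 400 uM NADPH and 400 uM selenite (final). A fall in initial NADPH fluorescence relative to background marked substrate behaviour.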
# [7] = molecular target: Thioredoxin reductase 1, cytoplasmic (Rattus norvegicus) (UniProt O89049); assay: qHTS Assay for Inhibitors of Mammalian Selenoprotein Thioredoxin Reductase 1 (TrxR1) (AID 488773); conditions: Potency: inhibition;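 also: drop in NADPH fluorescence over an 8 min run after selenite addition; series mostly up to about 57 µM; nearly all actives have a fitted effect of over 40% in size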
# Procedure, shortened: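 Steps: enzyme (90 nM) plus NADPH (400 uM final), 5 min at ~22 deg C; compound added, 15 min; selenite (400 uM final) added; fluorescence followed for 8 min. Concentration-response curves derived from the normalized delta values.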
# [8] = molecular target: Flap endonuclease 1 (Homo sapiens) (UniProt P39748); assay: qHTS Validation Assay for the Inhibitors of Human Flap endonuclease 1 (FEN1) (AID 488816); also: potency is read from the fitted curve at half-maximal effect
# Procedure, shortened: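 Human FEN1 (10 nM) preincubated 15 min at room temperature with compounds, then flap DNA substrate added at 50 nM final. Fluorescence read at 0 and 15 min; concentration-response fitted with four-parameter Hill equation.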
# [9] = molecular target: M-phase phosphoprotein 8 (Homo sapiens) (UniProt Q99549); assay: qHTS Validation Assay for Inhibitors for MPP8 Chromodomain Interactions with Methylated Histone Tails (AID 488949); also: nearly all actives have a fitted effect of over 55% in size; also: potency is read from the fitted curve at half-maximal effect
# Procedure, shortened: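 AlphaScreen read-out: streptavidin donor and nickel chelate acceptor beads (final 10 ug/mL), 30 min in the dark at RT. Complex of 50 nM MPP8 and 50 nM b-H3(1-18)K9me3 peptide had been exposed to compounds for 30 min beforehand.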
# [10] = molecular target: Chromobox protein homolog 1 (Homo sapiens) (UniProt P83916); assay: qHTS Validation Assay for Inhibitors of HP1-beta Chromodomain Interactions with Methylated Histone Tails (AID 488953); also: nearly all actives have a fitted effect of over 50% in size; also: potency is read from the fitted curve at half-maximal effect
# Procedure, shortened: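 HP1-beta (50 nM) preformed 30 min with biotinylated H3(1-18)K9me3 peptide (50 nM) in PBS pH 7.4, 0.01% Tween-20. Compounds added for 30 min at room temperature. Complex disruption read by AlphaScreen with streptavidin donor/nickel chelate acceptor beads (10 ug/mL each).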
# [11] = molecular target: Methanococcus maripaludis chaperonin (MmCpn) (UniProt Q6LX38); assay: High-Throughput Screening for Modulators of Cytosolic Chaperonin Activity: MmCpn Primary Screen (AID 488978);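 also: 50 nM MmCpn enzyme hydrolysing 30 µM ATP at 37 °C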
# Procedure, shortened: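 ADP formation read by HTRF Transcreener, 665/590 nm emission after 320 nm excitation. Enzyme: archaeal chaperonin at 50 nM final; substrate ATP 30 uM final; 10 min, 37C, after 5 min compound preincubation at RT.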
# [12] = molecular target: Transient receptor potential cation channel subfamily V member 1 (Homo sapiens) (UniProt Q8NER1); assay: HTS Assay for Compounds that Act as Enhancers of the Vanilloid Receptor 1 (AID 488979)
# Procedure, shortened: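 TRPV1 cells loaded with Fluo-8 calcium dye; compound added and Ca2+ signal (ex 480/em 520 nm) followed 3 min, then capsaicin at EC20 added and read 2 more min to detect enhancement.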
# [13] = molecular target: Thyrotropin receptor (Homo sapiens) (UniProt P16473); assay: qHTS Assay for Antagonists of the Thyroid Stimulating Hormone Receptor (AID 488980); also: series mostly up to about 58 µM
# Procedure, shortened: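 TSHR-HEK293 cells; 70 uM RO 20-1724 PDE inhibitor; compound + EC80 TSH (4 nM final); anti-cAMP cryptate antibody/cAMP-d2 in lysis buffer, 30 min RT; HTRF 665/620 nm read.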
# [14] = molecular target: D(1A) dopamine receptor (Homo sapiens) (UniProt P21728); assay: HTS Assay for Allosteric Agonists of the Human D1 Dopamine Receptor: Primary Screen for Agonists (AID 488981)
# Procedure, shortened: (§1)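 Tetracycline-induced HEK293 Trex D1 cells with forced coupling to calcium, loaded with no-wash calcium dye; kinetic fluorescence read 180 s after compound addition for agonism, then a further 180 s after an EC20 dopamine challenge for potentiation.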
# [15] = molecular target: D(1A) dopamine receptor (Homo sapiens) (UniProt P21728); assay: HTS Assay for Allosteric Agonists of the Human D1 Dopamine Receptor: Primary Screen for Potentiators (AID 488982)
# Procedure, shortened: as §1
# [16] = molecular target: D(1A) dopamine receptor (Homo sapiens) (UniProt P21728); assay: HTS Assay for Allosteric Agonists of the Human D1 Dopamine Receptor: Primary Screen for Antagonists (AID 488983);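 also: calcium flux response to an EC80 dopamine challenge measured with no-wash dye; nearly all actives have a fitted effect of over 65% in size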
# Procedure, shortened: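 Tetracycline-induced HEK293 T-REx D1 line, force-coupled to calcium flux, read with no-wash calcium dye. Compound added after 10 s baseline, read 180 s for agonism, then EC80 dopamine added and read a further 180 s.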
# [17] = molecular target: ATP-dependent 6-phosphofructokinase (Trypanosoma brucei brucei) (UniProt O15648); assay: qHTS Assay to Find Inhibitors of T. brucei phosphofructokinase: hit validation (AID 492961); also: series mostly up to about 51 µM
# Procedure, shortened: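 Luminescence from ADP-Glo reports ADP generated as T. brucei PFK (1.25 nM) phosphorylates 0.5 mM fructose-6-phosphate using 0.1 mM ATP. Reactions ran 45 min at room temperature, pH 8.0.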
# [18] = molecular target: Tumor susceptibility gene 101 protein (Homo sapiens) (UniProt Q99816); assay: qHTS Validation Assay for Iinhibitors of HIV-1 Budding by Blocking the Interaction of PTAP/TSG101 (AID 485342; calls by dose curve)
# Procedure, shortened: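 FP read-out: FITC-PTAP peptide, 50 nM final, binding Tsg101 binding domain, 10 uM final; 20 min r.t.; 10 mM HEPES pH 7.5, 0.15 M NaCl, 0.01% Tween 20, 3 mM EDTA, 0.1 mM TCEP.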
# [19] = molecular target: ATP-dependent 6-phosphofructokinase (Trypanosoma brucei brucei) (UniProt O15648); assay: qHTS Validation Assay to Find Inhibitors of T. brucei phosphofructokinase (AID 485368)
# Procedure, shortened: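 Activity was read as ADP production by luminescence (ADP-Glo) after 45 min at room temperature. The enzyme was 1.25nM PFK in 0.1M TEA pH 8.0 with 0.5 mM F6P, 0.1mM ATP and 5 mM MgCl2. Compounds were titrated up to 57 uM and % activity normalized to no-enzyme and full-enzyme controls.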
# Transient receptor potential cation channel subfamily V member 1 (Homo sapiens), sequence (Q8NER1 whole entry, looked up): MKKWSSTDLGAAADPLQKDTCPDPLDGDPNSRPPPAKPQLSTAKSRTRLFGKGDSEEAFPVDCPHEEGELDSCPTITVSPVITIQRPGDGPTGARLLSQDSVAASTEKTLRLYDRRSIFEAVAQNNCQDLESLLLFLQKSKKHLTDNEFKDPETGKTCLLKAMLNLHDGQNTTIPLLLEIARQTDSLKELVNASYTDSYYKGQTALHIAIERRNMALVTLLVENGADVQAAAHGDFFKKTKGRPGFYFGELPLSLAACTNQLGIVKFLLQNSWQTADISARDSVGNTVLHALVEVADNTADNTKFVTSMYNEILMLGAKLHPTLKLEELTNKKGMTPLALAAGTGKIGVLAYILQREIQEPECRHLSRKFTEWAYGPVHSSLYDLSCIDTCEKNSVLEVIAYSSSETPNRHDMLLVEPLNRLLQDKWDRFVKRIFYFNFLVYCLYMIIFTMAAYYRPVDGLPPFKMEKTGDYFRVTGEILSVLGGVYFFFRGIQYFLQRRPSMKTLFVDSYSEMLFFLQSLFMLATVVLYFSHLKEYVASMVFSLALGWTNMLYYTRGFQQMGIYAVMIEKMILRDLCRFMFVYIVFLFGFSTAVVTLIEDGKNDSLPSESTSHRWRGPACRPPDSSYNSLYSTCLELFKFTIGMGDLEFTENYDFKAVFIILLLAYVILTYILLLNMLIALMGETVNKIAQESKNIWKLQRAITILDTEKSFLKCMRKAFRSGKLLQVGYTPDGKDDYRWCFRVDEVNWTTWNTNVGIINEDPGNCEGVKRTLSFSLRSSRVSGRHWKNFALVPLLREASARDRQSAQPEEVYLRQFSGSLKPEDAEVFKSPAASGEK
# Beta-2 adrenergic receptor (Homo sapiens), sequence (P07550 whole entry, looked up): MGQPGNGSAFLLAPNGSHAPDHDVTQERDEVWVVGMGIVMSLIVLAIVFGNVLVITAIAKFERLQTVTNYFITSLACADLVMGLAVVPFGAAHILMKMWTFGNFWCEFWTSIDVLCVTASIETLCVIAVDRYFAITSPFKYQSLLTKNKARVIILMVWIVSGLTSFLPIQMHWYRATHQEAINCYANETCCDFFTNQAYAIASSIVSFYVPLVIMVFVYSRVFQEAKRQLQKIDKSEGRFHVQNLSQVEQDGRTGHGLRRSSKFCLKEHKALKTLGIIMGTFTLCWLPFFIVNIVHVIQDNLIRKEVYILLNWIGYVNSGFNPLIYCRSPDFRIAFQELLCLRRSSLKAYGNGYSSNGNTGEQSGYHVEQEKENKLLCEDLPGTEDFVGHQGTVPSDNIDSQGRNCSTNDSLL
# DNA polymerase III PolC-type (Bacillus subtilis (strain 168)), sequence (P13267 whole entry, looked up): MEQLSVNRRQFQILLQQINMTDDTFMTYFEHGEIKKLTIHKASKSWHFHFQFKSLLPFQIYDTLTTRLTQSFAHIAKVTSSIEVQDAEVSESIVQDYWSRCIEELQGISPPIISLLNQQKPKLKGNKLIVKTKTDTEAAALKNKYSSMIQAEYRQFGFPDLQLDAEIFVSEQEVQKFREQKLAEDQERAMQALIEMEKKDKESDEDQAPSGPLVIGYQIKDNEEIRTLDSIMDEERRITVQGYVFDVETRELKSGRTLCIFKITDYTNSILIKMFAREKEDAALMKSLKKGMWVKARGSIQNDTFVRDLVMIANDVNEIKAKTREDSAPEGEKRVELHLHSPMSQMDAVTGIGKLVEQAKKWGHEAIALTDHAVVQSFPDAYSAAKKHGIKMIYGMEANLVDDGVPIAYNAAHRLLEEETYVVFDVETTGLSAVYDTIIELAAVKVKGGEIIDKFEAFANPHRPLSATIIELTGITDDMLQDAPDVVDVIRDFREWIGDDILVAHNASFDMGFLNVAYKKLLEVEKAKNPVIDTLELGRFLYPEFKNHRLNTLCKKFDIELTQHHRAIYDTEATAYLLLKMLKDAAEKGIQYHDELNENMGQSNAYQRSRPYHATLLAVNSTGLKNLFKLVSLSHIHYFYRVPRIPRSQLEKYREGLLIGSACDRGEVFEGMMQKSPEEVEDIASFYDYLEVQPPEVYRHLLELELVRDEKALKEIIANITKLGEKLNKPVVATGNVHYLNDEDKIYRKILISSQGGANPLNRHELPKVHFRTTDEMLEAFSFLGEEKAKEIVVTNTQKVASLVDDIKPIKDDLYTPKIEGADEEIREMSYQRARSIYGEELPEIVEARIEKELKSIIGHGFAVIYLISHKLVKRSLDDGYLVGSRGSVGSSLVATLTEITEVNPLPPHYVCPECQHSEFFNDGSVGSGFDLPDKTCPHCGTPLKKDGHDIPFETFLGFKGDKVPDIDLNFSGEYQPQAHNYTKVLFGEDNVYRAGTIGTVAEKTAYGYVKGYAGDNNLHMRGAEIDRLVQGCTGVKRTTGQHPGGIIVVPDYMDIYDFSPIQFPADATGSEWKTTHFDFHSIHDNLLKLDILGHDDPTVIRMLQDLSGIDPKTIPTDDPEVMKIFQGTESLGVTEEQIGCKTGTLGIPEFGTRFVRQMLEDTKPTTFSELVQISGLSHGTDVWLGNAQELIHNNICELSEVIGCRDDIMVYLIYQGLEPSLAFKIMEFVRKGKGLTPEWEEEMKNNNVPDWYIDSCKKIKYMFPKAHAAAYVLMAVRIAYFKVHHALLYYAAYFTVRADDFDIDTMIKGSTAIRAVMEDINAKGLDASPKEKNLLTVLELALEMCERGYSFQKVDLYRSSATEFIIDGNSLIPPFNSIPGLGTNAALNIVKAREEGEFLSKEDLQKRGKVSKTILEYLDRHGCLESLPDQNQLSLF
# Flap endonuclease 1 (Homo sapiens), sequence (P39748 whole entry, looked up): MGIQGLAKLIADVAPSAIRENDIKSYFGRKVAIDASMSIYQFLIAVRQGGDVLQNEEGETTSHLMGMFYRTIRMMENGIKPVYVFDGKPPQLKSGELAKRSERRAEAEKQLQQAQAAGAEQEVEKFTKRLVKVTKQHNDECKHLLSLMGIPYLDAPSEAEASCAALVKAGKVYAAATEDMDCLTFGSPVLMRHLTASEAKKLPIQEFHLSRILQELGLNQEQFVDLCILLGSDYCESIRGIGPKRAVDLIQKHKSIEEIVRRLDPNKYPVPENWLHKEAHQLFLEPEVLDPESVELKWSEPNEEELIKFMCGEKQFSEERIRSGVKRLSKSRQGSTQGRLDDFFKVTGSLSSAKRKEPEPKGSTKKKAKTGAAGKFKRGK
# D(1A) dopamine receptor (Homo sapiens), sequence (P21728 whole entry, looked up): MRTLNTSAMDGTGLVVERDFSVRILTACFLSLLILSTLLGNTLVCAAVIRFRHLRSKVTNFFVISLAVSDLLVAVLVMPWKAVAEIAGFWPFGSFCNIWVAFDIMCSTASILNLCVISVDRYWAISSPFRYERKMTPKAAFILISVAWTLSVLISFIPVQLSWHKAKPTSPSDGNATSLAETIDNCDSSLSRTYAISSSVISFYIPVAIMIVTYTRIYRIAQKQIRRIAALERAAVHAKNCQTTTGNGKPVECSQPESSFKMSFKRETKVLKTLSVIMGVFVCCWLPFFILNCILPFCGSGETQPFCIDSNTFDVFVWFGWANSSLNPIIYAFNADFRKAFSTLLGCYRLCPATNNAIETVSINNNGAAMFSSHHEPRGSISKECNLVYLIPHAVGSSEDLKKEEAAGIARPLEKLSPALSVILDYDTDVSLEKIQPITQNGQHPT
# Chromobox protein homolog 1 (Homo sapiens), sequence (P83916 whole entry, looked up): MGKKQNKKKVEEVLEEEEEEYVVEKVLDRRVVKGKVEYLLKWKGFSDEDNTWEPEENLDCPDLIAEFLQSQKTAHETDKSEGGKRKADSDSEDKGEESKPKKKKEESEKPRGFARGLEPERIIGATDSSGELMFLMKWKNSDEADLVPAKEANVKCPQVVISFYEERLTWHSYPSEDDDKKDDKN
# ATP-dependent 6-phosphofructokinase (Trypanosoma brucei brucei), sequence (O15648 whole entry, looked up): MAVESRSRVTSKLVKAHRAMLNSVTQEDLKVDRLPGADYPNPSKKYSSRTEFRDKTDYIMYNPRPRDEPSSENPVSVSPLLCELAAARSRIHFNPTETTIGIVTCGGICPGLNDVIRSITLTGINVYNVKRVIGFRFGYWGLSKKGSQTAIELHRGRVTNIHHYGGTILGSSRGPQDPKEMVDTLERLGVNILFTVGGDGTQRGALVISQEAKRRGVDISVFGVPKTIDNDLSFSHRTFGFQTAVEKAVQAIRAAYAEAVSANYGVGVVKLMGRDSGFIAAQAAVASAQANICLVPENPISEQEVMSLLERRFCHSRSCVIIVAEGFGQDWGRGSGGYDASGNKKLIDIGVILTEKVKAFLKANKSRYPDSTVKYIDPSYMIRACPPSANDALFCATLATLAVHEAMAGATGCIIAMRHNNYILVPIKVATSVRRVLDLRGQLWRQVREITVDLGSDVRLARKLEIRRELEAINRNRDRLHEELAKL
# M-phase phosphoprotein 8 (Homo sapiens), sequence (Q99549 whole entry, looked up): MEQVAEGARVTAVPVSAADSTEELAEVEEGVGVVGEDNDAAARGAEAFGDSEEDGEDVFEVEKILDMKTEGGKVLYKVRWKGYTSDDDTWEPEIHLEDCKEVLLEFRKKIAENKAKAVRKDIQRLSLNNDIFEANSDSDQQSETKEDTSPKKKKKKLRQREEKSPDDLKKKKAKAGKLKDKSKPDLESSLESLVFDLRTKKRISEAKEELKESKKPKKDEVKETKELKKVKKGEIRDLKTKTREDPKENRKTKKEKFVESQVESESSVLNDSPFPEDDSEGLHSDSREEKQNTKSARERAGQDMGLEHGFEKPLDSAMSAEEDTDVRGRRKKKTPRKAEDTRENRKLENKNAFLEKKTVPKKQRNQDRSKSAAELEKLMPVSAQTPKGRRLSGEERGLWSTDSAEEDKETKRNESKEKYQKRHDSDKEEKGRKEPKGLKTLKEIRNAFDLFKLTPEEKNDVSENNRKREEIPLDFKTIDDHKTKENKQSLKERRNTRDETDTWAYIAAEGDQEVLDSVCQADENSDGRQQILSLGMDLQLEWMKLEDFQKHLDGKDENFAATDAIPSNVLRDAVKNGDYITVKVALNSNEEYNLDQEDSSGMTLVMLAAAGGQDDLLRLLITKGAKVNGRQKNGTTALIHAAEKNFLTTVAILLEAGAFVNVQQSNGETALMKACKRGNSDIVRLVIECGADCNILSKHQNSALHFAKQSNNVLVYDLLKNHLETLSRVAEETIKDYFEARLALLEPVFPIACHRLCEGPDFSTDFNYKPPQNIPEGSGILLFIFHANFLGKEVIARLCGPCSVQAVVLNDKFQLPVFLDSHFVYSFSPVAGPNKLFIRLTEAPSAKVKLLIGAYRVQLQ
SMILES,Potency [1],Potency [2],outcome [3],Potency [4],Potency [5],outcome [6],Potency [7],Potency [8],Potency [9],Potency [10],outcome [11],outcome [12],outcome [13],Potency [14],Potency [15],Potency [16],Potency [17],outcome [18],Potency [19]
CC(C)(Oc1ccc(C2CC2(Cl)Cl)cc1)C(=O)O (stereo not given),inactive,inactive,inactive,inactive,inactive,inactive,inactive,inactive,39.8 µM (active) and inactive,inactive,inactive,inactive,inactive,inactive,inactive,inactive,inactive,–,–
Cn1cnc2c1c(=O)[nH]c(=O)n2C,inactive,–,inactive,inactive,inactive,inactive,–,inactive,inactive,inactive,inactive,inactive,inactive,inactive,inactive,inactive,–,inactive,–
COc1ccc2c(c1)c(CC(=O)O)c(C)n2C(=O)c1ccc(Cl)cc1,inactive,inactive,inactive,inactive,inactive,inactive,–,inactive,inactive,inactive,inactive,inactive,inactive,inactive,–,inactive,–,–,inactive
Cc1cc(C(C)(C)C)c(O)c(C)c1CC1=NCCN1,inactive,inactive,inactive,inactive,inactive,inactive,–,inactive,inactive,inactive,–,inactive,inactive,inactive,inactive,inactive,–,–,–
O=C1N(c2ccccc2)c2ccccc2C1(Cc1ccncc1)Cc1ccncc1,inactive,–,inactive,–,–,inactive,inactive,inactive,inactive,inactive,inactive,inactive,–,inactive,inactive,inactive,inactive,inactive,–
COc1ccccc1N1CCN(CC(O)COc2cccc3ccccc23)CC1 (stereo not given),inactive,–,inactive,inactive,inactive,inactive,inactive,inactive,–,39800 nM (active),inactive,inactive,inactive,inactive,inactive,inactive,–,inactive,–
O=C1c2c(O)ccc(O)c2C(=O)c2c(NCCNCCO)ccc(NCCNCCO)c21,1500 nM (active),–,inactive,1310 nM (active),2080 nM (active),inactive,inactive,2990 nM (active),2.82 µM (active) and 6.7 µM (active),5620 nM (active),inactive,inactive,inactive,inactive,inactive,inactive,inactive,inactive,–
Fc1ccc([C@@H]2CCNC[C@H]2COc2ccc3c(c2)OCO3)cc1,inactive,–,inactive,–,–,inactive,inactive,inactive,35.5 µM (active),–,inactive,–,inactive,–,inactive,inactive,–,inactive,–
Nc1ccn([C@H]2CC[C@@H](CO)O2)c(=O)n1,inactive,inactive,inactive,inactive,inactive,inactive,–,inactive,inactive,inactive,inactive,inactive,inactive,inactive,inactive,inactive,–,–,–
CCC1(c2ccccc2)C(=O)NCNC1=O,inactive,inactive,inactive,inactive,inactive,inactive,inactive,inactive,inactive,inactive,inactive,inactive,inactive,inactive,inactive,inactive,–,–,–
Nc1nc2c(ncn2COC(CO)CO)c(=O)[nH]1,inactive,inactive,inactive,inactive,inactive,inactive,inactive,–,inactive,inactive,inactive,inactive,inactive,inactive,inactive,inactive,inactive,–,–
CC(C(=O)O)c1cccc(C(=O)c2ccccc2)c1 (stereo not given),inactive,inactive,inactive,inactive,inactive,inactive,inactive,–,inactive,inactive,inactive,inactive,inactive,inactive,inactive,inactive,–,–,–
COc1ccc(C2CNC(=O)C2)cc1OC1CCCC1 (stereo not given),inactive,–,inactive,inactive,inactive,–,inactive,inactive,inactive,inactive,inactive,inactive,inactive,inactive,inactive,inactive,–,inactive,–
NCCS(=O)(=O)O,inactive,inactive,inactive,inactive,inactive,inactive,–,inactive,inactive,inactive,inactive,inactive,inactive,inactive,inactive,inactive,–,–,–
Clc1ccc(C(c2ccccc2Cl)C(Cl)Cl)cc1 (stereo not given),inactive,inactive,inactive,inactive,inactive,inactive,–,inactive,inactive,–,inactive,inactive,inactive,inactive,inactive,inactive,–,–,–
CC12CC3CC(C)(C1)CC(N)(C3)C2,inactive,inactive,inactive,inactive,inactive,inactive,–,–,inactive,inactive,inactive,–,inactive,inactive,inactive,inactive,–,–,–
CN1CCN2c3ccccc3Cc3ccccc3C2C1 (stereo not given),inactive,inactive,inactive,inactive,inactive,inactive,inactive,–,inactive,–,inactive,inactive,inactive,inactive,inactive,–,–,–,–
